“And” between values parts separate entries of the source, which are not always exact repeats. Equal entries are not always repeated. About 2,000 (36%) of roughly 5,500 compounds were called active. Another 18% or so got no clear call; they are omitted. Cut-off read from the data, not from the text of the source: active = normalized growth mostly below about 0.91 (no sharp cut-off); inconclusive = no clear call, values can overlap the other calls; inactive = mostly above about 0.92. The list shows a part of the results.
Experiment: chemical genetic growth profiling, strain panel (AID 1159580);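 note: tested at 20 µM; growth read once vehicle control cultures reached saturation at 30 °C; 1 = growth at the plate median or of vehicle wells; lower values mean less growth of the strain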
Conditions: S. cerevisiae deletion strains, growth OD

Measured: normalized growth

COc1cc2c(cc1OC)C(=O)C(CC1CCN(Cc3ccccc3)CC1)C2 (stereo not given)
0.657 (active) and 1.01 (inactive): locus YJL095W, strain BCK1, stronger effect = lower value
active: locus YAL026C, strain drs2, stronger effect = lower value 0.606 | locus YDL074C, strain BRE1, stronger effect = lower value 0.734 | locus YDL134C, strain PPH21, stronger effect = lower value 0.798 | locus YDR101C, strain arx1, stronger effect = lower value 0.904 | locus YDR137W, strain rgp1, stronger effect = lower value 0.627 | locus YDR162C, strain NBP2, stronger effect = lower value 0.807 | locus YDR318W, strain mcm21, stronger effect = lower value 0.913 | locus YDR502C, strain sam2, stronger effect = lower value 0.834 | locus YER167W, strain BCK2, stronger effect = lower value 0.829 | locus YGL248W, strain PDE1, stronger effect = lower value 0.818 | locus YGL253W, strain hxk2, stronger effect = lower value 0.891 | locus YGR078C, strain PAC10, stronger effect = lower value 0.821 | locus YGR135W, strain pre9, stronger effect = lower value 0.787 | locus YGR229C, strain SMI1, stronger effect = lower value 0.523 | locus YGR252W, strain gcn5, stronger effect = lower value 0.742 | locus YHR129C, strain ARP1, stronger effect = lower value 0.876 | locus YJL187C, strain SWE1 (second series), stronger effect = lower value 0.849
inactive: locus YAL013W, strain DEP1, stronger effect = lower value 0.953 | locus YAL021C, strain ccr4, stronger effect = lower value 0.942 | locus YAL030W, strain snc1, stronger effect = lower value 1.01 | locus YBL061C, strain skt5, stronger effect = lower value 0.974 | locus YBR009C, strain hhf1, stronger effect = lower value 0.975 | locus YBR021W, strain FUR4, stronger effect = lower value 1.03 | locus YBR023C, strain chs3, stronger effect = lower value 0.988 | locus YBR171W, strain sec66, stronger effect = lower value 1.03 | locus YBR229C, strain ROT2, stronger effect = lower value 1.01 | locus YBR279W, strain paf1, stronger effect = lower value 0.972 | locus YCL011C, strain gbp2, stronger effect = lower value 0.978 | locus YCL016C, strain dcc1, stronger effect = lower value 0.986 | locus YCL029C, strain bik1, stronger effect = lower value 0.989 | locus YCL061C, strain MRC1, stronger effect = lower value 0.967 | locus YCL069W, strain vba3, stronger effect = lower value 1.02 | locus YCR088W, strain abp1, stronger effect = lower value 1.01 | locus YDL005C, strain med2, stronger effect = lower value 1.03 | locus YDL035C, strain GPR1, stronger effect = lower value 0.869 | locus YDL040C, strain nat1, stronger effect = lower value 0.981 | locus YDL101C, strain DUN1, stronger effect = lower value 0.948 | locus YDL185W, strain tfp1, stronger effect = lower value 0.998 | locus YDL192W, strain arf1, stronger effect = lower value 0.926 | locus YDR001C, strain nth1, stronger effect = lower value 1.02 | locus YDR069C, strain doa4, stronger effect = lower value 0.935 | locus YDR150W, strain NUM1, stronger effect = lower value 0.977 | locus YDR159W, strain sac3, stronger effect = lower value 0.953 | locus YDR195W, strain ref2 1.08 | locus YDR297W, strain sur2, stronger effect = lower value 0.989 | locus YDR334W, strain swr1, stronger effect = lower value 1.02 | locus YDR335W, strain msn5, stronger effect = lower value 0.999 | locus YDR388W, stronger effect = lower value 0.998 | locus YDR392W, strain spt3, stronger effect = lower value 1.09 | locus YEL003W, strain gim4, stronger effect = lower value 0.988 | locus YEL037C, strain rad23, stronger effect = lower value 1.02 | locus YEL061C, strain CIN8 (second series), stronger effect = lower value 1.04 | locus YEL061C, strain CIN8, stronger effect = lower value 1.06 | locus YER015W, strain faa2, stronger effect = lower value 0.947 | locus YER016W, strain bim1, stronger effect = lower value 1 | locus YER110C, stronger effect = lower value 0.992 | locus YER111C, strain swi4, stronger effect = lower value 1.02 | locus YER155C, strain BEM2 (second series), stronger effect = lower value 1.02 | locus YER155C, strain BEM2, stronger effect = lower value 1.01 | locus YFR010W, strain ubp6, stronger effect = lower value 1.03 | locus YGL078C, strain dbp3, stronger effect = lower value 0.976 | locus YGL086W, strain mad1, stronger effect = lower value 0.954 | locus YGL167C, strain pmr1, stronger effect = lower value 0.961 | locus YGL173C, strain kem1, stronger effect = lower value 1.01 | locus YGL227W, strain vid30, stronger effect = lower value 1.06 | locus YGL240W, strain doc1, stronger effect = lower value 0.994 | locus YHR013C, strain ard1, stronger effect = lower value 0.955 | locus YHR027C, strain rpn1, stronger effect = lower value 0.99 | locus YHR030C, strain SLT2, stronger effect = lower value 0.94 and 0.973 | locus YHR079C, strain IRE1 (second series), stronger effect = lower value 0.951 | locus YHR079C, strain IRE1, stronger effect = lower value 0.949 | locus YHR094C, strain hxt1, stronger effect = lower value 1 | locus YHR142W, strain chs7, stronger effect = lower value 0.919 | locus YHR200W, strain rpn10, stronger effect = lower value 0.973 | locus YIL066C, strain RNR3, stronger effect = lower value 0.896 | locus YIL073C, strain SPO22, stronger effect = lower value 0.904 | locus YIL125W, strain kgd1, stronger effect = lower value 1.01 | locus YIR030C, strain dcg1, stronger effect = lower value 0.985 | locus YJL092W, strain hpr5, stronger effect = lower value 1.02 | locus YJL095W, strain BCK1 (second series), stronger effect = lower value 0.994 | locus YJL115W, strain asf1, stronger effect = lower value 1.02 | locus YJL129C, strain trk1, stronger effect = lower value 0.896 | locus YJL134W, strain LCB3, stronger effect = lower value 0.996 | locus YJL154C, strain vps35, stronger effect = lower value 1.01 | locus YJL164C, strain tpk1, stronger effect = lower value 1 | locus YJL166W, strain qcr8, stronger effect = lower value 0.931 | locus YJL168C, strain set2, stronger effect = lower value 0.998 | locus YJL187C, strain SWE1, stronger effect = lower value 0.975 | locus YJR043C, strain POL32, stronger effect = lower value 0.872
